Here are results for 38 molecules from PubChem BioAssay (NCATS).

Molecules are shown by their SMILES. “And” between values parts separate entries of the source, which are not always exact repeats. Identical values can stand only once. Records with an inconclusive call do not appear. Some structures have more than one record in an assay (separate samples or runs), and their calls can disagree. The source made the active and inactive calls. Calls follow the shape of the dose curve; as a rule, active = well fitted inhibition curve with a large enough effect; inconclusive = small, poorly fitted or top-dose-only effect; inactive = no such curve, though single readings can be large or run the other way.
% is scaled to controls: 0 for no effect and ±100 for the full control effect; potency is read from the fitted curve at half-maximal effect.

The nature of this experiment: Primary qHTS for inhibitors of nuclear receptor binding SET domain protein 2 (NSD2) in an RCH-ACV wild type WT cells (2C) (AID 1645877). Also: nearly all actives have a fitted effect of over 70% in size. Conditions: RCH-ACV (leukaemia line) NSD2 WT (2C) viability, CellTiter-Glo, 72 h; series mostly up to 44.9 µM; activity change, negative = cell killing: at the top concentration. Background: qHTS replaces the single test concentration by a dilution series.
For `CN(C)C(=O)COC(=O)Cc1ccc(OC(=O)c2ccc(N=C(N)N)cc2)cc1`, the Potency result is “inactive”. Consider `Oc1ccc(OCc2ccccc2)cc1`, for which the Potency result was “inactive and 4.68 µM (active)”. Take `Nc1ccc(S(N)(=O)=O)cc1`: the “activity change, negative = cell killing” value was -10.6% (inactive). On the same count and under the same terms, the result for `Cc1ccc(C)c(OCCCC(C)(C)C(=O)O)c1` reads 6.65% (inactive). On to `Nc1nc(Cl)nc2c1ncn2[C@H]1C[C@H](O)[C@@H](CO)O1`, for which the Potency was 0.0417 µM (active). With `Cc1cc(O)c2c(c1)C(=O)c1cc(O)cc(O)c1C2=O`, the call was inactive. On to `Cc1cc2cc3c(C)cc(=O)oc3c(C)c2o1`, for which the Potency result is “inactive”.

Consider `Clc1ccc(C(Cn2ccnc2)OCc2ccsc2Cl)c(Cl)c1` (stereo not drawn), for which the Potency was 18.6 µM (active). Turning to `CC[C@]1(O)C[C@H]2CN(CCc3c([nH]c4ccccc34)[C@@](C(=O)OC)(c3cc4c(cc3OC)N(C=O)[C@H]3[C@@](O)(C(=O)OC)[C@H](OC(C)=O)[C@]5(CC)C=CCN6CC[C@]43[C@@H]65)C2)C1`, the Potency is 6.7 nM (active) and 29.5 nM (active). Consider `Oc1ccc(-c2nc(-c3ccc(F)cc3)c(-c3ccncc3)[nH]2)cc1`, for which the Potency was 14.8 µM (active).

Take `CN1CCC(=C2c3ccccc3CCc3sccc32)CC1`: the Potency is 23.5 µM (active).

Regarding `COc1cc2c(N3CCN(C(=O)Nc4ccc(OC(C)C)cc4)CC3)ncnc2cc1OCCCN1CCCCC1`, the Potency is 13.3 µM (active) and 23 µM (active) and 16.6 µM (active).

On to `Cc1ccc(NC(=O)c2ccc(CN3CCN(C)CC3)cc2)cc1Nc1nccc(-c2cccnc2)n1`, for which the Potency was 13.3 µM (active) and 18.4 µM (active) and 16.6 µM (active). For `O=P(O)(O)C(O)(Cn1ccnc1)P(=O)(O)O`, the outcome was “inactive [at 4.96 µM]”. For the molecule `CC(C)[C@H](N)C(=O)OCCOCn1cnc2c(=O)[nH]c(N)nc21`, the Potency entry was “inactive”.

`N=C(N=C(N)N)N1CCOCC1`: the “activity change, negative = cell killing” value is -3.17% (inactive).

Regarding `C[C@@H](N)C1CCC(C(=O)Nc2ccncc2)CC1` (stereo partly drawn), the “activity change, negative = cell killing” value is -17.5% (inactive). For `CN(C)[C@@H](CCOc1cccc2ccccc12)c1ccccc1`, the Potency was 23.7 µM (active). The same measure, in the same setting: the result for `Cc1ccc(S(=O)(=O)NC(=O)NN2CC3CCCC3C2)cc1` (stereo not drawn) reads “inactive”.

Consider `COc1cc2c(cc1OC)C1CC(=O)C(CC(C)C)CN1CC2` (stereo not drawn), for which the “activity change, negative = cell killing” value is 9.93% (inactive). Regarding `CCCS(=O)c1ccc2nc(NC(=O)OC)[nH]c2c1` (stereo not drawn), the Potency is 2.66 µM (active) and 18.6 µM (active) and 4.09 µM (active). On the same count and under the same terms, the result for `Clc1ccc(C(Cn2ccnc2)OCc2ccc(Sc3ccccc3)cc2)c(Cl)c1` (stereo not drawn) reads 16.6 µM (active); that for `CCCCN(CCCC)CCC(O)c1cc2c(Cl)cc(Cl)cc2c2cc(C(F)(F)F)ccc12` (stereo not drawn), 16.6 µM (active); that for `O=Nc1c(-c2c(O)[nH]c3cc(Br)ccc23)[nH]c2ccccc12`, 1.32 µM (active). On to `NS(=O)(=O)c1cc(C(=O)O)c(NCc2ccco2)cc1Cl`, for which the “activity change, negative = cell killing” value is 6.05% (inactive). Consider `CCCOc1ccc2nc(NC(=O)OC)[nH]c2c1`, for which the Potency is 366 nM (active) and 263 nM (active). As for `Clc1ccc2c(N3CCN(CCCN4CCN(c5ccnc6cc(Cl)ccc56)CC4)CC3)ccnc2c1`, the “activity change, negative = cell killing” value was -21.6% (inactive). As to `COc1cc(OC)c(C(=O)CCCN2CCCC2)c(OC)c1`, the Potency entry is “inactive”. For the molecule `CC(=O)NC[C@H]1CN(c2ccc(N3CCOCC3)c(F)c2)C(=O)O1`, the “activity change, negative = cell killing” value was 3.97% (inactive).

In the case of `CCCCc1ccc2nc(NC(=O)OC)[nH]c2c1`, the Potency is 47.3 nM (active) and 118 nM (active). The same measure, in the same setting: the figure for `O=C1c2ccccc2-c2n[nH]c3cccc1c23` is 13.2 µM (active) and 14.6 µM (active); for `O=C(NCCO[N+](=O)[O-])c1cccnc1` it is “inactive”. As for `Cc1cc2c(s1)Nc1ccccc1N=C2N1CCN(C)CC1`, the Potency is 23.5 µM (active).

Consider `CC(=O)O[C@H]1C(=O)[C@@]2(C)C([C@H](OC(=O)c3ccccc3)[C@]3(O)C[C@H](OC(=O)[C@H](O)[C@@H](NC(=O)c4ccccc4)c4ccccc4)C(C)=C1C3(C)C)[C@]1(OC(C)=O)CO[C@@H]1C[C@@H]2O` (stereo partly drawn), for which the Potency was 5.1 nM (active) and 5.9 nM (active). On the same count and under the same terms, the figure for `S=c1nc[nH]c2nc[nH]c12` is 668 nM (active) and 1.66 µM (active). Regarding `COCCCOc1ccnc(CS(=O)c2nc3ccccc3[nH]2)c1C` (stereo not drawn), the “activity change, negative = cell killing” value was -0.248% (inactive). On the same count and under the same terms, the figure for `CCCCC(CC)COC(=O)C(C#N)=C(c1ccccc1)c1ccccc1` (stereo not drawn) is -95.5% (inactive). In the case of `Cc1nccn1CC1CCc2c(c3ccccc3n2C)C1=O` (stereo not drawn), the “activity change, negative = cell killing” value was -37.4% (inactive).
